Pf apPOL inh: Pf-apPOL DNA polymerase inhibition; 210,000 compounds, 0.25% hits; inhibition, % at 10 µM; AID 1794808; Recombinant Pf-apPOL, molecular beacon fluorescence, 1.5 h
mHTT-CaM PPI inh: disrupts binding of mutant huntingtin to calmodulin. P42858. AlphaScreen His-mHTT/GST-CaM binding, luminescence. inhibition, % at 15 µM. 190,000 compounds, 3.6% hits. AID 1671202;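 note: 0% = both proteins with DMSO and 100% = one protein alone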
* = called active by the depositor; nt = no result shown. In the library only some 3.5% were active in any assay of this set; here they are far more common. Cut-off read from the data, not from the text of the source: active = inhibition above about 50%; inactive = the rest.

SMILES | Pf apPOL inh | mHTT-CaM PPI inh
O=C(CSc1nccn1-c1cccc(Cl)c1)Nc1ccccc1F | 4 | 32
COc1cccc(C2C3=C(CC(C)(C)CC3=O)Nc3nc(-c4cccc(Cl)c4)nn32)c1 (stereo not drawn) | -2 | 1
CCNC(=O)c1cc2c(=O)n3ccccc3nc2n(Cc2ccco2)c1=N | 16 | 18
COc1ccccc1C(=O)N1CCCC1c1cc(C)no1 (stereo not drawn) | 6 | -4
COc1cccc(/C=C/C(=O)c2cccs2)c1OC | 3 | -5
O=C(NC(Nc1ccc(Br)cc1)C(Cl)(Cl)Cl)c1ccc(F)cc1 (stereo not drawn) | -3 | 87*
COc1ccc2nc(NC3=NC(c4ccccc4)CC(=O)N3)nc(C)c2c1 (stereo not drawn) | 60* | 54*
COc1ccc(/C=C2/C(=O)ON=C2C)cc1Cl | -5 | 12
Cc1ccc(NC(=O)N2CC3CCCN3c3ccccc32)cc1F (stereo not drawn) | 1 | 90*
Cc1ccccc1-n1c(=O)n(C2CC2)c(=O)c2c1ncn2C(C)C | 0 | 1
Oc1c(C=NCc2ccccc2Cl)[nH]c2ccc(Br)c(Cl)c12 | -4 | 72*
Cc1ccccc1OCC(=O)N1N=C(c2cccc(Br)c2)CC1(O)C(F)(F)F (stereo not drawn) | -3 | 99*
Cc1cccc(-c2nnc(C)c(N3CCC(C)CC3)n2)c1 | -1 | 42
CC1=CC(=O)C=C(C)C1=NOC(=O)c1ccccc1Br | -20 | 90*
Cc1ccc2[nH]cc(CCN3CC(C(=O)Nc4cc(Cl)ccc4C)CC3=O)c2c1 (stereo not drawn) | -4 | 49
O=C1OC(c2ccccc2)=N/C1=C/c1cccc([N+](=O)[O-])c1 | -36 | 3
CCCC(=O)NC(c1ccc(Cl)cc1)c1ccc2cccnc2c1O (stereo not drawn) | 6 | 99*
O=C(Cc1ccccc1)Nc1ccc(N2CCCC2)cc1 | -10 | 92*
O=C(Nc1ccc(S(=O)(=O)N2CCOCC2)cc1)c1cccc(S(=O)(=O)N2CCCC2)c1 | -4 | 11
O=C1Nc2ccc(F)cc2/C1=C/c1ccc(F)cc1 | 0 | 17
Brc1ccccc1-c1nnc2n1N=C(c1ccccc1)CS2 | -4 | 31
O=C(Nc1cccc(Cl)c1)c1ccc(F)c(S(=O)(=O)NC2CCCC2)c1 | 0 | -1
COc1ccc(C(=O)N(Cc2ccccc2)C(C)C)cc1OC | -9 | 1
CNC(=O)N1CCCC(c2cccc(C(=O)NCc3ccc(OC(C)C)cc3)c2)C1 (stereo not drawn) | -11 | 26
CCOc1cc2c(cc1OCC)C1C(C(=O)Nc3cc(C)ccn3)c3ccccc3C(=O)N1CC2 (stereo not drawn) | -3 | 51*
SMILES | Pf apPOL inh | mHTT-CaM PPI inh
O=C1CC(NCCCN2CCOCC2)C(=O)N1c1ccc(Br)cc1 (stereo not drawn) | -6 | 54*
CCCCCCN1C[C@@H](n2cc(C3CC3)nn2)[C@H](O)C[C@@H]1c1ccc(C)cc1 | 5 | 29
Cn1ccc2c(-c3ccc(F)cc3F)cc3c(c21)C1CCC3C1 (stereo not drawn) | -35 | 59*
CCOC(=O)c1cccc(NC(=O)C2Oc3ccccc3NC2=O)c1 (stereo not drawn) | 6 | 36
COc1ccc(Br)cc1C1=N/C(=C/c2cccc(Br)c2)C(=O)O1 | 4 | 5
O=C(Nc1nnc(-c2cccc([N+](=O)[O-])c2)s1)c1ccccc1C(F)(F)F | 4 | -6
O=C(Cc1nnc(-c2ccncc2)o1)Nc1ccccc1 | -5 | -2
COc1cccc(Nc2nc(Cl)ccc2[N+](=O)[O-])c1 | -7 | 71*
O=S(=O)(Nc1ccc2c(c1)OCCO2)c1ccccc1C(F)(F)F | -5 | -1
CN(C)c1ccc(C2NC(c3ccc(N(C)C)cc3)C3CCCC2C3=O)cc1 (stereo not drawn) | -9 | 12
CC(=O)NC1=NN(C(C)=O)C2(S1)C(=O)N(C(C)=O)c1ccc(Br)cc12 (stereo not drawn) | 2 | 52*
Clc1ccc(OCc2nc3ccccc3n2Cc2ccccc2Cl)c(Cl)c1 | 4 | nt
CSC(=NS(=O)(=O)c1ccccc1)N1CCCC1 | -3 | nt
Brc1ccc(-c2cc3ccccn3c2)cc1 | 0 | 38
CCCNC(=O)c1cc(-c2ccc(OC)c(OC)c2)on1 | -6 | 2
COc1ccc(C=C2Oc3cc(OC(=O)C(C)C)ccc3C2=O)cc1OC | -5 | 62*
Cc1cccc2nnc(N3CCCC(C(=O)N4CCN(c5ccccc5)CC4)C3)n12 (stereo not drawn) | -1 | 15
COc1cccc(CC(=O)N2CCCC3(C2)Nc2ccccc2NC3=NC(C)(C)C)c1 (stereo not drawn) | 0 | 78*
Cc1cc2n(n1)CCCN2C(=O)CCC(=O)N1CCN(c2cc(Cl)ccc2C)CC1 | 0 | 87*
O=C(Nc1ccc(-c2nc3cc(Cl)ccc3o2)cc1)c1ncn[nH]1 | -180 | 83*
O=C(O)c1n[nH]nc1C(=O)O | nt | 63*
O=C(O)c1cc2c3c(c1)C1C=CCC1C(c1cccc([N+](=O)[O-])c1)N3CC1CC=CC21 (stereo not drawn) | 4 | 70*
CC1C(=O)N(c2ccc(Cl)cc2Cl)CCN1C(=O)c1ccc(F)cc1 (stereo not drawn) | 2 | 0
Cc1ccc(S(=O)(=O)N=C2C=CC(=O)C(Br)=C2)c(C)c1 | -8 | 93*
COCC1CCN(C(=O)c2cccnc2N2CCNC(c3ccccc3)C2)CC1 (stereo not drawn) | 4 | -1
SMILES | Pf apPOL inh | mHTT-CaM PPI inh
CC(C)c1ccc(N=Cc2c[nH]c3ccccc23)cc1 | -1 | 2
COc1ccc(NC(=O)C2CC(=O)N(CCc3c[nH]c4ccc(F)cc34)C2)c(OC)c1 (stereo not drawn) | -1 | 29
CC(/C=C1\N=C(c2ccc(C)c([N+](=O)[O-])c2)OC1=O)=C\c1ccccc1 | 0 | 3
CCOc1ccc(C2=CC(c3cccc(OC)c3OC)n3nnnc3N2)cc1Cl (stereo not drawn) | -1 | 10
CN(C)CCNC(=O)C1CCN(c2nc3ccccc3o2)CC1 | -16 | 1
O=C(Nc1ccc(S(=O)(=O)Nc2ccccc2)cc1)c1ccc([N+](=O)[O-])cc1 | 0 | -7
CSc1ccccc1NC(=O)c1coc(NC(=O)c2ccco2)n1 | -1 | -11
COCCN1C(=O)C2(SCCN2C(=O)c2ccc(OC)cc2)c2ccccc21 (stereo not drawn) | -2 | 22
CCc1nnc(NC(=O)c2ccc(S(=O)(=O)N(C)C)cc2)o1 | -4 | 24
CN=C1S/C(=C/c2ccc(C)o2)C(=O)N1C | nt | -4
O=C1CC(C(=O)N2CCN(Cc3ccccc3)CC2)CN1CCc1c[nH]c2ccc(F)cc12 (stereo not drawn) | -3 | 55*
FC(F)Oc1ccccc1C1CC(c2ccc(I)cc2)Nc2ncnn21 (stereo not drawn) | -3 | 53*
CCCCOc1ccc(S(=O)(=O)NCc2ccc3c(c2)OCO3)cc1 | -18 | -1
